Assay in all cases: DAPPL (digital affinity profiling via proximity ligation, sequencing); 10 mM Tris-HCl pH 7.5, 50 mM NaCl, 1 mM DTT, 4% glycerol, room temperature, 30 min; GST-TFs on glutathione beads, 16-mer random dsDNA library, 0.1% formaldehyde crosslink after washing; high values mean tight binding
One experiment concerns the target T1, FEV (Homo sapiens, UniProt Q99581 1-238).
T1 sequence: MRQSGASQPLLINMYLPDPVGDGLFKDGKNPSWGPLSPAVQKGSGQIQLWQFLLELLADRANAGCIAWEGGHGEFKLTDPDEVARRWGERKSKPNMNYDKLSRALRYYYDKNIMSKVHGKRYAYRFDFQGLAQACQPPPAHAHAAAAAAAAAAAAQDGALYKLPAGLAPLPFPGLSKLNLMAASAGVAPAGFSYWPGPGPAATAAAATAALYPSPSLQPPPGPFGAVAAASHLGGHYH
Conditions: protein: recombinant; tags: N-terminal GST; dsDNA, one strand shown. In short, it runs like this:
(§1)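 Human transcription factors were made in yeast as GST fusions, captured on glutathione beads and barcoded with DNA. With a tag-only sample included, the pool was incubated with 200 nmole of a random double-stranded 16-mer DNA library in Tris/NaCl/DTT/glycerol buffer at room temperature for 30 min, then crosslinked with 0.1% formaldehyde after washing, ligated by proximity, amplified and sequenced. For binding signal, each hexamer's read frequency for a factor is divided by its frequency for the tag-only sample.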

The target of a further experiment is ETV5 (Homo sapiens, UniProt P41161 1-510). To be noted: protein: recombinant; tags: N-terminal GST; dsDNA, one strand shown. A digest of the protocol: as §1
Chain of ETV5 (P41161 whole entry): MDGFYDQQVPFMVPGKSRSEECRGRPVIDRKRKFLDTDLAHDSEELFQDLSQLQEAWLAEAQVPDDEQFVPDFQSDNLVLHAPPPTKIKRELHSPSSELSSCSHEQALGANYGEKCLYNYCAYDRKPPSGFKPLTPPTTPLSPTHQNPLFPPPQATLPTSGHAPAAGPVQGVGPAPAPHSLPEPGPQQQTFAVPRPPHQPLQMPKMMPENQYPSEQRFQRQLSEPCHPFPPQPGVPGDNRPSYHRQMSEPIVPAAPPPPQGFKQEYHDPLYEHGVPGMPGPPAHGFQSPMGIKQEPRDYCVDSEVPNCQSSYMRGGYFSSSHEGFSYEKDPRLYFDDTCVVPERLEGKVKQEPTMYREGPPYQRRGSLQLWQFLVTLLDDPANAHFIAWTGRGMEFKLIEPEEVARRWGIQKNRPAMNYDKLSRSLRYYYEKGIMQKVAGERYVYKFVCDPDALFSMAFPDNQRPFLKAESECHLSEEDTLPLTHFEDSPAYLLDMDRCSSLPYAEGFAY
Another experiment concerns the target HSF1 (Homo sapiens, UniProt Q00613 1-529). Conditions: protein: recombinant; tags: N-terminal GST; chain copies: 3; dsDNA, one strand shown. A digest of the protocol:
as §1

Another experiment deals with T2, SPIC (Homo sapiens, UniProt Q8N5J4 1-248).
T2 sequence: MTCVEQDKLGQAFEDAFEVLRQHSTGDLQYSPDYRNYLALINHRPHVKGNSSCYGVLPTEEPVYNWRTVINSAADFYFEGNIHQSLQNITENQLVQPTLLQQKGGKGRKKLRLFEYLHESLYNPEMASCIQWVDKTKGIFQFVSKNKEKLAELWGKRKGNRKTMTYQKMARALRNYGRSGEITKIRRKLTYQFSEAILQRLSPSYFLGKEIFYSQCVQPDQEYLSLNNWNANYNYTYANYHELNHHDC
Conditions: protein: recombinant; tags: N-terminal GST; dsDNA, one strand shown. A digest of the protocol:
as §1

For a further experiment, the target named is ELF4 (Homo sapiens, UniProt Q99607 1-663). Conditions: protein: recombinant; tags: N-terminal GST; dsDNA, one strand shown. A digest of the protocol:
as §1

In the next experiment the target is T3, ELK4 (Homo sapiens, UniProt P28324-2 1-405).
T3 sequence: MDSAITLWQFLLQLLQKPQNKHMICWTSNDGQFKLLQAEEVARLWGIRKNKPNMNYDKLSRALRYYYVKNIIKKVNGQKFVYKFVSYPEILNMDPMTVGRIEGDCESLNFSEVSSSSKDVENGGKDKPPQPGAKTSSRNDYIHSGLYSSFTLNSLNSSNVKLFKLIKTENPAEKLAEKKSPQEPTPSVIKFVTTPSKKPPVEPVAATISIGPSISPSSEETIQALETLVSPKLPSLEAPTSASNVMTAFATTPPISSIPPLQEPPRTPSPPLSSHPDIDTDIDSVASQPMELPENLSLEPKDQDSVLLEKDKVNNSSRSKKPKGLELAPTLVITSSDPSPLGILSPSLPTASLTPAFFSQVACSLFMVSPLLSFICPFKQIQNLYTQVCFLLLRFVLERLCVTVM
To be noted: protein: recombinant; tags: N-terminal GST; dsDNA, one strand shown. A digest of the protocol:
as §1

Another experiment has as its target T4, ETV2 (Homo sapiens, UniProt O00321 1-342).
T4 sequence: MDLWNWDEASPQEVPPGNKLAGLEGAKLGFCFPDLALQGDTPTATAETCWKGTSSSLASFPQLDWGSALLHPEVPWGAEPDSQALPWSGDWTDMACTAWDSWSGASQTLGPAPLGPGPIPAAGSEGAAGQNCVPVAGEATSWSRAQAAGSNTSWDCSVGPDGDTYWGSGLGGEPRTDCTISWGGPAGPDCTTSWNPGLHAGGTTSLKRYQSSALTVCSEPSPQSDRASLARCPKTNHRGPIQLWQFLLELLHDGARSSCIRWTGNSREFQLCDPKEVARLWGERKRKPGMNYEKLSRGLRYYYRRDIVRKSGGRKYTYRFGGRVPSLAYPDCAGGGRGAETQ
To be noted: protein: recombinant; tags: N-terminal GST; dsDNA, one strand shown. A digest of the protocol:
as §1

The next experiment deals with T5, ELF3 (Homo sapiens, UniProt P78545 1-371).
T5 sequence: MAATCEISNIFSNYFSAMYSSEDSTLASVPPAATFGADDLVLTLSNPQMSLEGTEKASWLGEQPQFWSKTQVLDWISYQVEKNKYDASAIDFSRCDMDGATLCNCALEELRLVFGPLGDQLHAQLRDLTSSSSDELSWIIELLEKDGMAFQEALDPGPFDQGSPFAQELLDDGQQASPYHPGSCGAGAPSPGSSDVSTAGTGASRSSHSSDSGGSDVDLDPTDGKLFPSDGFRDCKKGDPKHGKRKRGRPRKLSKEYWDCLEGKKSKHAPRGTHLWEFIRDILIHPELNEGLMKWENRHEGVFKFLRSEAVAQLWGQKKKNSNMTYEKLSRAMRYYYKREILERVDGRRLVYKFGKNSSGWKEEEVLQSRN
To be noted: protein: recombinant; tags: N-terminal GST; dsDNA, one strand shown. A digest of the protocol: as §1

The target of another experiment is CRX (Homo sapiens, UniProt O43186 1-299). To be noted: protein: recombinant; tags: N-terminal GST; dsDNA, one strand shown. In short, it runs like this: as §1
Chain of CRX (O43186 whole entry): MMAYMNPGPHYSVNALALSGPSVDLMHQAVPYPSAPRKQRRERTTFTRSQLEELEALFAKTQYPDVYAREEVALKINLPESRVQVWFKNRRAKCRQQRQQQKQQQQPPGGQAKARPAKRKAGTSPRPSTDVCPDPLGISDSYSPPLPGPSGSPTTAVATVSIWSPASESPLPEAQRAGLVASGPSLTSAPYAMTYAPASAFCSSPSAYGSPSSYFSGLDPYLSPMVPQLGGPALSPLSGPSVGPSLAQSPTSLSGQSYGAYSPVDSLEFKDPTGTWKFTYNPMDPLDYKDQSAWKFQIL
The target in another experiment is ETV1 (Homo sapiens, UniProt P50549 1-477). To be noted: protein: recombinant; tags: N-terminal GST; dsDNA, one strand shown. A digest of the protocol: as §1
Chain of ETV1 (P50549 whole entry): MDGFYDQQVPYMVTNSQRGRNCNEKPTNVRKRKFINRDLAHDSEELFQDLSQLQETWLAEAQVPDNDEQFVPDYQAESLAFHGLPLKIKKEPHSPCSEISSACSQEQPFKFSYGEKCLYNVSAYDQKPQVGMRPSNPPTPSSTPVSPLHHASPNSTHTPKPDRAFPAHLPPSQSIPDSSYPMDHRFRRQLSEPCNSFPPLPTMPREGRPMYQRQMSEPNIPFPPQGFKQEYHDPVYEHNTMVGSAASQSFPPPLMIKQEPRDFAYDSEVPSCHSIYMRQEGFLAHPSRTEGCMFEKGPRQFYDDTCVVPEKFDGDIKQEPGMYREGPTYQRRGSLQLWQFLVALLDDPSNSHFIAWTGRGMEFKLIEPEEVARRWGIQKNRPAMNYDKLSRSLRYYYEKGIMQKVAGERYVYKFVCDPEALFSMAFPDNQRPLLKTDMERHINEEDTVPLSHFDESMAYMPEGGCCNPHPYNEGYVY
The next experiment concerns the target T6, ERF (Homo sapiens, UniProt P50548 1-548).
T6 sequence: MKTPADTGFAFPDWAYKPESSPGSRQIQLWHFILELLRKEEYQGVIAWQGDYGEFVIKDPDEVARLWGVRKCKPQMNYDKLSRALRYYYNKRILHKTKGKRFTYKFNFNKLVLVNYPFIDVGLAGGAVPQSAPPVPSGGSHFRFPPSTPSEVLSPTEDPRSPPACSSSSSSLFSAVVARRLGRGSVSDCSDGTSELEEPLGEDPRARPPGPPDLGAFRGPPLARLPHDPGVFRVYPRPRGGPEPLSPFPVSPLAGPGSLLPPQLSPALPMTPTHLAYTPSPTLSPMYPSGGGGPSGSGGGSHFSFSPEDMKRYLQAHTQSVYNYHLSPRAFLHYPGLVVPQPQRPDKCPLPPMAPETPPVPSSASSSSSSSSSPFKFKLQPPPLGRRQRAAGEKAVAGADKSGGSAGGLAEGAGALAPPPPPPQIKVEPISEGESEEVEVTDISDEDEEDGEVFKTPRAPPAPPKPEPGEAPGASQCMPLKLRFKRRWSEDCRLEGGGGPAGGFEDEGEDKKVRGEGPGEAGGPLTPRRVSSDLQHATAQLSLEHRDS
To be noted: protein: recombinant; tags: N-terminal GST; dsDNA, one strand shown. A digest of the protocol: as §1

Another experiment deals with T7, ETV3L (Homo sapiens, UniProt Q6ZN32 1-361).
T7 sequence: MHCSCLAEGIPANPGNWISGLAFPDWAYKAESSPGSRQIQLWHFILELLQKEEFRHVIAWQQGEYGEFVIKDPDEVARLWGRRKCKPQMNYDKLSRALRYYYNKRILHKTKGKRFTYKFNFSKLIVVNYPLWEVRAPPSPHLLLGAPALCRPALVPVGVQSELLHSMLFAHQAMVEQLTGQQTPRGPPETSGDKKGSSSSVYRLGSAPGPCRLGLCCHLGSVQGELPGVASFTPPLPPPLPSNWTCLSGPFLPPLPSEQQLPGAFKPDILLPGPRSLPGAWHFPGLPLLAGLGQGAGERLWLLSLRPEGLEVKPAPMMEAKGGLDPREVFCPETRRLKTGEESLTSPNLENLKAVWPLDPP
To be noted: protein: recombinant; tags: N-terminal GST; dsDNA, one strand shown. In short, it runs like this: as §1

A further experiment addresses T8, ETS2 (Homo sapiens, UniProt P15036 1-469).
T8 sequence: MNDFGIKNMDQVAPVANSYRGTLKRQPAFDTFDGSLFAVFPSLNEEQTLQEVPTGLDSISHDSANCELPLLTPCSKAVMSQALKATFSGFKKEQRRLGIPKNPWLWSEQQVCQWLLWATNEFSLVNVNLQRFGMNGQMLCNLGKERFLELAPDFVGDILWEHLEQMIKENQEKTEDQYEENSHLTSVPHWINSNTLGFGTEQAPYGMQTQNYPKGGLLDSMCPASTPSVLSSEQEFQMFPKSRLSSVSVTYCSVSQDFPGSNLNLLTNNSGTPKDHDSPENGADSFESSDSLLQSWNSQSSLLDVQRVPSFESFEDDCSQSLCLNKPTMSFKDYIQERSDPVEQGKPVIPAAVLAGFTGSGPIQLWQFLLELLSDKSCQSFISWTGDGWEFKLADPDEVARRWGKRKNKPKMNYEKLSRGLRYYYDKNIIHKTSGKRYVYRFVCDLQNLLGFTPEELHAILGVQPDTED
Conditions: protein: recombinant; tags: N-terminal GST; dsDNA, one strand shown. In short, it runs like this: as §1

Another experiment addresses T9, SPDEF (Homo sapiens, UniProt O95238 1-335).
T9 sequence: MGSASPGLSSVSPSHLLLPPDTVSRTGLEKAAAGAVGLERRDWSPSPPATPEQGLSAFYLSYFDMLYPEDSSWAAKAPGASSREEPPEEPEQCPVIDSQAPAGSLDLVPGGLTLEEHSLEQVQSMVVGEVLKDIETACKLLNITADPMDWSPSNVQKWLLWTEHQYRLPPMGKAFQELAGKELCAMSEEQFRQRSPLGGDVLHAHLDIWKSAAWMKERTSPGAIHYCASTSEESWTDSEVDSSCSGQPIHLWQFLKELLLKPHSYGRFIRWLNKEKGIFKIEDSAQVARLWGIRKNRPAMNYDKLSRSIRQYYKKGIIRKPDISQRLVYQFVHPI
Conditions: protein: recombinant; tags: N-terminal GST; dsDNA, one strand shown. A digest of the protocol:
as §1

In another experiment the target is T10, ETV7 (Homo sapiens, UniProt Q9Y603 1-341).
T10 sequence: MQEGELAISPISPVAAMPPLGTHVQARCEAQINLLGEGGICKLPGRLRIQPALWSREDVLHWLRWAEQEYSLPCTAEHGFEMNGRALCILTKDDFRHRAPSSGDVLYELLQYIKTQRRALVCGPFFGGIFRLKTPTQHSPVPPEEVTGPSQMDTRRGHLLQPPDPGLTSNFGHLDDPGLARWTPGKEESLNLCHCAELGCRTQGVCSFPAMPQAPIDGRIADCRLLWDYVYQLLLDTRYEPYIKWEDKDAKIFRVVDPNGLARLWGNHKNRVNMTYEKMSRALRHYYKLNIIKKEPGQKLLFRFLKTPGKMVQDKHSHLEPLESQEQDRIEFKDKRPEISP
To be noted: protein: recombinant; tags: N-terminal GST; dsDNA, one strand shown. A digest of the protocol:
as §1

The next experiment concerns the target T11, ELF5 (Homo sapiens, UniProt Q9UKW6-2 1-255).
T11 sequence: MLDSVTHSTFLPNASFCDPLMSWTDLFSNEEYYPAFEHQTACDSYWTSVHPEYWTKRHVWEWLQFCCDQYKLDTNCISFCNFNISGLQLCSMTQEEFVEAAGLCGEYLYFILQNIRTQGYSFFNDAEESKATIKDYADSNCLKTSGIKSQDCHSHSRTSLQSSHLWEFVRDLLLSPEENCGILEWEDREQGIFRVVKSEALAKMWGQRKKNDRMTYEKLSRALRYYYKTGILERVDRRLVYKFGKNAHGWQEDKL
To be noted: protein: recombinant; tags: N-terminal GST; dsDNA, one strand shown. A digest of the protocol:
as §1

The target of a further experiment is T12, ETV3 (Homo sapiens, UniProt P41162-2 1-143).
T12 sequence: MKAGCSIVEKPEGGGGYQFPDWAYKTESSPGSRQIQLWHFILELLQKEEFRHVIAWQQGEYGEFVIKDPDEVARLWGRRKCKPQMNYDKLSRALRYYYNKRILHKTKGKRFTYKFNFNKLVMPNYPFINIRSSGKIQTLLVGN
To be noted: protein: recombinant; tags: N-terminal GST; dsDNA, one strand shown. A digest of the protocol:
as §1

Another experiment concerns the target ETV6 (Homo sapiens, UniProt P41212 1-452). To be noted: protein: recombinant; tags: N-terminal GST; dsDNA, one strand shown. A digest of the protocol: as §1

Chain of HSF1 (Q00613 whole entry): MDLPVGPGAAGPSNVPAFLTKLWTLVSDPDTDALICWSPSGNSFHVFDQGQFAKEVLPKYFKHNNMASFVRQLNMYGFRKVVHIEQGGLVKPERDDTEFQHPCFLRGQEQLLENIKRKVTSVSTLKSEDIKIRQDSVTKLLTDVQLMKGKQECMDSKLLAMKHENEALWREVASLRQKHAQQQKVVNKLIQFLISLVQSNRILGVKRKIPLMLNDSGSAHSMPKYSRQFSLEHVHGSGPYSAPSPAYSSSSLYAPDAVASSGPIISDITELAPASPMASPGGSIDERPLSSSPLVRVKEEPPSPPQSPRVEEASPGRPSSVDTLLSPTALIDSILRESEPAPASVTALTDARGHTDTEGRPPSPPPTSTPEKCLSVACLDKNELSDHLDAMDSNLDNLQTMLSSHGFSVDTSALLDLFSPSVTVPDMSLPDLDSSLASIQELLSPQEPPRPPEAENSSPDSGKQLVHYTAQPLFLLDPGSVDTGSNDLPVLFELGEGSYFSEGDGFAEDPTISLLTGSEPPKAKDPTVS
Chain of ETV6 (P41212 whole entry): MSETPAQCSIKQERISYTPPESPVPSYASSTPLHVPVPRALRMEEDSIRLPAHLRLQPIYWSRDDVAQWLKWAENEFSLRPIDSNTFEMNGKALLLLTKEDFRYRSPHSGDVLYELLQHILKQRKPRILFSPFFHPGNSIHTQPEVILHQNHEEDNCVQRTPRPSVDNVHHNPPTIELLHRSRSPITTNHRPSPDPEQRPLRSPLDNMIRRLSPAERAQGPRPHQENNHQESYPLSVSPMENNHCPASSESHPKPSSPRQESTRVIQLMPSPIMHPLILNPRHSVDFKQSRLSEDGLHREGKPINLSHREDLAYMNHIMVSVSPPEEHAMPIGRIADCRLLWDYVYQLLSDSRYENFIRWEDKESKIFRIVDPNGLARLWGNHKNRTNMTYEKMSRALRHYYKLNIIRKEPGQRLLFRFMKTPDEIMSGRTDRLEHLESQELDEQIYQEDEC
Chain of ELF4 (Q99607 whole entry): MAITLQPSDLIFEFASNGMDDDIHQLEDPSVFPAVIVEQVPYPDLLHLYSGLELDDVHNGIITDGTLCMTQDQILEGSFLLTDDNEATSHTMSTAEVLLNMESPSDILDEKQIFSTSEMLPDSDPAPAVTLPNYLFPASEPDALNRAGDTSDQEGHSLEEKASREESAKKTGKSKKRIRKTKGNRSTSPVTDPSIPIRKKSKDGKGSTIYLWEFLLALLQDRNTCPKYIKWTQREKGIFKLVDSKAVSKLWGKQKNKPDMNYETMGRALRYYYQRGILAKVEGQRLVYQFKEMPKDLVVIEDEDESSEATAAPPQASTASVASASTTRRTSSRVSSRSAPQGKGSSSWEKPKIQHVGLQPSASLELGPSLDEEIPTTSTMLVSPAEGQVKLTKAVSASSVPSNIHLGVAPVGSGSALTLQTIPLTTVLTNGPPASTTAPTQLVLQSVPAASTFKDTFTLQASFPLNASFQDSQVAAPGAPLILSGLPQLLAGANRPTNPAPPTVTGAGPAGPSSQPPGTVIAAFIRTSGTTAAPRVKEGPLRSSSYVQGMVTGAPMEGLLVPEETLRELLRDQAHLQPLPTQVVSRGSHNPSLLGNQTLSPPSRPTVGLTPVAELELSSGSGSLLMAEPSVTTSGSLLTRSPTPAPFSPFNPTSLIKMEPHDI

For the sequence CAATCT, the binding signal is 1.2 fold enrichment (6-mer frequency, TF over GST control) in the experiment with FEV; 1.21 fold enrichment (6-mer frequency, TF over GST control) with ETV5; 1.48 fold enrichment (6-mer frequency, TF over GST control) in the experiment with HSF1; 1.19 fold enrichment (6-mer frequency, TF over GST control) with SPIC; 1.2 fold enrichment (6-mer frequency, TF over GST control) with ELF4; 1.2 fold enrichment (6-mer frequency, TF over GST control) with ELK4. The binding signal in the experiment with ETV2 is 1.3 fold enrichment (6-mer frequency, TF over GST control); with ELF3, 1.19 fold enrichment (6-mer frequency, TF over GST control); with CRX it was 1.42 fold enrichment (6-mer frequency, TF over GST control); in the experiment with ETV1, 1.26 fold enrichment (6-mer frequency, TF over GST control); with ERF it was 1.21 fold enrichment (6-mer frequency, TF over GST control); in the experiment with ETV3L, 1.14 fold enrichment (6-mer frequency, TF over GST control). The binding signal in the experiment with ETS2 was 1.18 fold enrichment (6-mer frequency, TF over GST control); in the experiment with SPDEF it was 1.03 fold enrichment (6-mer frequency, TF over GST control); in the experiment with ETV7, 1.25 fold enrichment (6-mer frequency, TF over GST control); with ELF5 it was 1.16 fold enrichment (6-mer frequency, TF over GST control); in the experiment with ETV3, 1.19 fold enrichment (6-mer frequency, TF over GST control); with ETV6 it was 1.19 fold enrichment (6-mer frequency, TF over GST control).

The values above are taken from PMC7862700, “An all-to-all approach to the identification of sequence-specific readers for epigenetic DNA modifications on cytosine”.
